This is a sample that favours compounds with a hit; in the whole collection about 1.3% have one here.
A1 inh – inhibitors of the anti-apoptotic protein A1, read as caspase activation. MEF A1-2A-BIM cells, Caspase-Glo 3/7 luminescence, 3 h; percent of clofoctol response, vehicle zero. caspase activation, % (test concentration not listed). 0.066% of 330,000 active;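 active = over half of replicate activation scores above 10%, or exactly half above 10 with the replicate mean above 10; inconclusive = replicate mean below 10 yet half the replicates above 10; inactive = over half of replicates below 10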
VLA-4 inh – inhibition in a human VLA-4 binding assay | 0.2% of 330,000 active | P13612 | inhibition, % (about 7 µM as worked out from the volumes in the protocol) | VLA-4 expressing cells, ligand binding flow cytometry; in the data active = inhibition above about 50%
NTR1 agonist – agonists of human neurotensin receptor NTR1 | P30989 | NTR1-U2OS beta-arrestin-GFP spot imaging, agonist mode | activation, % at 20 µM | 0.17% of 330,000 active;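 active = activation at or above 40% of the spot to cytoplasm intensity ratio, with at least 20 cells analyzed; inconclusive = wells under 20 cells, flagged as cytotoxic or low count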;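 note: 0% = DMSO without peptide and 100% = 100 nM NTR1 peptide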
GRK2 inh – inhibitors of human GRK2 displacing RNA aptamer; bead flow cytometry, FAM-aptamer displacement from GRK2; AID 488847; 0.59% of 330,000 active; inhibition of aptamer binding, % at 10 µM; P25098;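 active = inhibition of aptamer binding above 40%, roughly 3 SD of noise, on plates passing a quality check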;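 note: median bead fluorescence of bound FAM aptamer so fluorescent compounds give negative values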
Beta2AR agonist – agonists of human beta-2 adrenergic receptor inducing internalization; P07550; Am2.2-beta2AR cells, FAP receptor internalization, flow cytometry; response, % (concentration not given with the values); 0.43% of 340,000 active; AID 504454;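 active = response above a set limit, near 3 SD of response in nonfluorescent compounds, cut at about 42% in these data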
Target sequence (P07550 whole entry, looked up): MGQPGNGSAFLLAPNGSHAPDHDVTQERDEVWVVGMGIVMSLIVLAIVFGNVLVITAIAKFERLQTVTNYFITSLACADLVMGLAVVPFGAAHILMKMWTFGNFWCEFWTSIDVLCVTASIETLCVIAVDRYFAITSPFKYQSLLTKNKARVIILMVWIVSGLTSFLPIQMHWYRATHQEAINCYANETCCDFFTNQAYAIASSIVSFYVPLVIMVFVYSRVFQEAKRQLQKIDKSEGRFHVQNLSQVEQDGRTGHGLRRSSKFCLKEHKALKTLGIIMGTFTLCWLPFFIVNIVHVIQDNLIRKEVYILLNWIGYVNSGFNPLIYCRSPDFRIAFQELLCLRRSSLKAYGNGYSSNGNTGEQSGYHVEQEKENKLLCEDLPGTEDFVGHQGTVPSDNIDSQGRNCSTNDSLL
B2AR ag CP1 – agonists of human beta-2 adrenergic receptor; shares compounds with Beta2AR agonist; Am2.2-beta2AR cells, FAP surface receptor, flow cytometry; stronger effect = lower value; 25% of 1,100 active; percent response (surface receptor), % at 10 µM;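 active = surface receptor percent response at or below 58%, roughly 3 SD from nonfluorescent compounds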
B2AR FAP counter – counter-screen for beta-2AR agonists: fluorescence in Am2.2 cells. shares compounds with Beta2AR agonist. 1,100 tested, under 10 active. FAP fluorogen flow cytometry, fluorescence counterscreen; stronger effect = lower value. calls only at 10 µM. AID 588765;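 active = percent response below a set limit in fluorescence channel 1 and below 50% in channel 8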
* = called active by the depositor; ! = not active in a repeat.

C=C(C)COc1ccc(-c2n[nH]c(C)c2-c2ccc(OC)cc2)c(O)c1 was read as A1 inh 0.4, VLA-4 inh 14.2, NTR1 agonist 22.8, GRK2 inh 1.0, Beta2AR agonist 53.2*, B2AR ag CP1 114.6 and B2AR FAP counter inactive.
For CN(C(=O)CSc1nc(-c2ccc(C(C)(C)C)cc2)c(C#N)c(=O)[nH]1)C1CCCCC1 the results were A1 inh 1.0, VLA-4 inh 13.1, NTR1 agonist 6.8, GRK2 inh 0.0, Beta2AR agonist 14.8, B2AR ag CP1 104.9 and B2AR FAP counter inactive.
Screening O=C1CN(C(=O)COC(=O)c2cc(S(=O)(=O)N3CCOCC3)ccc2Cl)c2ccccc2N1 returned A1 inh -0.1, VLA-4 inh 3.3, NTR1 agonist -1.2, GRK2 inh 3.0, Beta2AR agonist 42.3*, B2AR ag CP1 86.9 and B2AR FAP counter inactive.
`COc1ccccc1N1CCN(C(=O)CCCn2c(=O)[nH]c3ccsc3c2=O)CC1` gave A1 inh -0.4, VLA-4 inh 23.7, NTR1 agonist -1.9, GRK2 inh 0.0 and Beta2AR agonist -6.6.
Screening CCCCCCCCCCOC(=O)Cn1c(COc2ccccc2C)[n+](C)c2ccccc21 returned A1 inh 0.8, VLA-4 inh 14.1, NTR1 agonist 22.2, GRK2 inh 0.0, Beta2AR agonist 68.3*, B2AR ag CP1 104.8 and B2AR FAP counter inactive.
For CCc1c(C)sc(NC(=O)Cc2ccccc2OC)c1C(=O)N1CCOCC1 the results were A1 inh 0.9, VLA-4 inh -2.7, NTR1 agonist -0.3, GRK2 inh 4.0 and Beta2AR agonist 1.2.
Screening CCCc1ccc(OCc2nc(-c3ccc(NC(=O)c4ccco4)cc3)no2)cc1 returned A1 inh -0.4, VLA-4 inh -3.4, NTR1 agonist -0.1, GRK2 inh 1.0, Beta2AR agonist 27.3, B2AR ag CP1 41.8* and B2AR FAP counter inactive.
`COc1cc(NC(=O)c2nccnc2N)cc(C(=O)Nc2cccc(C(F)(F)F)c2)c1` gave A1 inh 0.9, VLA-4 inh 6.2, NTR1 agonist -1.9, GRK2 inh 1.0 and Beta2AR agonist 7.2.
Screening Cc1ccc(OCc2nnc(SCc3nc4ccccc4[nH]3)n2Cc2ccco2)cc1 returned A1 inh 1.0, VLA-4 inh 7.7, NTR1 agonist 0.1, GRK2 inh 0.0, Beta2AR agonist 103.8*, B2AR ag CP1 20.4* and B2AR FAP counter inactive.
Screening NNC(=O)c1ccccc1CO returned A1 inh -0.3, VLA-4 inh 30.6, NTR1 agonist 0.0 and GRK2 inh 0.0.
O=C(/C=C/c1cccnc1)c1ccc(NC(=O)c2cccc(Br)c2)cc1 was read as A1 inh 0.1, VLA-4 inh 22.2, NTR1 agonist 3.6, GRK2 inh 0.0 and Beta2AR agonist 8.2.
Cc1ccc(OCc2cc(C(=O)N(C)Cc3cnn(-c4ccccc4C)c3)no2)cn1 was read as A1 inh -2.8, VLA-4 inh -17.5, NTR1 agonist 0.2, GRK2 inh 0.0, Beta2AR agonist 100.1*, B2AR ag CP1 19.4* and B2AR FAP counter inactive.
For COc1ccc(CN(C)Cc2c(O)ccc3cc(Br)ccc23)cc1OC the results were A1 inh 0.1, VLA-4 inh 10.7, NTR1 agonist 6.1, GRK2 inh 0.0, Beta2AR agonist 42.8*, B2AR ag CP1 104.2 and B2AR FAP counter inactive.
For COC(=O)C1=CO[C@@H](OC2OC(CO)C(O)C(O)C2O)[C@@H]2[C@@H](C)[C@@H](O)C[C@H]12 (stereo partly specified) the results were A1 inh 0.7, VLA-4 inh -9.6, NTR1 agonist -0.8, GRK2 inh 0.0 and Beta2AR agonist -0.2.
Screening Cc1cccc(C(=O)Nc2cccc(C(=O)N/N=C/c3ccncc3)c2)c1 returned A1 inh 0.2, VLA-4 inh -11.9, NTR1 agonist 0.3, GRK2 inh 2.0 and Beta2AR agonist 1.7.
Cn1c(N)c(C(=O)COC(=O)CC(NC(=O)c2ccccc2Cl)c2ccccc2)c(=O)n(C)c1=O (stereo unspecified) was read as VLA-4 inh -6.6, NTR1 agonist 0.8, GRK2 inh 5.0 and Beta2AR agonist 7.7.
For Cc1ccc(CSCC(=O)Nc2cc(S(=O)(=O)N3CCOCC3)ccc2OCC(F)(F)F)cc1 the results were Beta2AR agonist 3.6.
Screening Cc1ccccc1OCc1n(CC(=O)OC2CC(C)CCC2C(C)C)c2ccccc2[n+]1C (stereo unspecified) returned A1 inh 0.2, VLA-4 inh 4.8, NTR1 agonist 29.6, GRK2 inh 0.0, Beta2AR agonist 108.3*!, B2AR ag CP1 97.0 and B2AR FAP counter inactive.
`CCC1CCCCN1C(=O)CCS(=O)(=O)c1ccc2c(c1)CCN2C(C)=O` (stereo unspecified) gave A1 inh 1.4, VLA-4 inh 8.4, NTR1 agonist 0.5, GRK2 inh 0.0 and Beta2AR agonist -7.1.
`Cc1[nH]c2ccc(C(=O)OC(C)C(=O)NC3(C#N)CCCCC3)cc2c1C` (stereo unspecified) gave A1 inh 0.9, VLA-4 inh 5.0, NTR1 agonist 2.8, GRK2 inh 2.0 and Beta2AR agonist 0.6.
Screening CC(NC(=O)CNC(=O)c1ccc2c(c1)OCO2)c1ccc(S(N)(=O)=O)cc1 (stereo unspecified) returned A1 inh 2.4, VLA-4 inh 0.0, NTR1 agonist -1.1, GRK2 inh 2.0 and Beta2AR agonist -5.5.
`CCS(=O)(=O)c1ncc(Cl)c(C(=O)Nc2ccc(S(=O)(=O)N3CCCC(C)C3)cc2)n1` (stereo unspecified) gave A1 inh 49.1*, VLA-4 inh 22.4, NTR1 agonist 10.4, GRK2 inh 0.0, Beta2AR agonist 46.7*, B2AR ag CP1 69.0 and B2AR FAP counter inactive.
O=C(c1cc2c(ccc3ccccc32)o1)N1CCN(c2ncc(C(F)(F)F)cc2Cl)CC1 was read as A1 inh 0.0, VLA-4 inh 6.5, NTR1 agonist 0.3, GRK2 inh 0.0, Beta2AR agonist 97.9*, B2AR ag CP1 13.4* and B2AR FAP counter inactive.
O=C(Cn1cc(C(F)(F)F)ccc1=O)OCC(=O)c1ccc[nH]1 was read as A1 inh 0.3, VLA-4 inh 5.4, NTR1 agonist 0.0, GRK2 inh 3.0 and Beta2AR agonist 4.8.
`CCCCNC(=O)/C(=C\c1ccc([N+](=O)[O-])o1)NC(=O)c1ccccc1` gave A1 inh -0.2, VLA-4 inh -1.0, NTR1 agonist -1.0, GRK2 inh 0.0 and Beta2AR agonist -0.9.
Screening COc1cc2c(cc1OC)C(c1ccc(-c3ccc(Cl)cc3Cl)o1)=NCC2 returned A1 inh 1.2, VLA-4 inh -4.3, NTR1 agonist 9.1, GRK2 inh 0.0 and Beta2AR agonist 16.5.
